Compound activity as filed in PubChem BioAssay.
An excerpt weighted towards active compounds, which were near 5.7% of everything screened.
HT1080 IDH1KD tx – qHTS for induction of synthetic lethality in tumor cells producing 2HG: qHTS for the HT-1080-IDH1KD cell line; HT-1080 IDH1 knockdown viability, ATP luminescence, 48 h; 360,000 compounds, 2% hits; Potency, µM (top dose mostly 46.1 µM), for the others: top-dose activity, negative = toxicity, hits mostly cytotoxic;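 also: 0% = DMSO wells and -100% = cell-free medium wells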
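Cytotoxicity counter-line: IDH1KD HT-1080, 48 h, CellTiter-Glo. Curves classed by r2, magnitude and activity.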
HT1080-NT tox – qHTS for induction of synthetic lethality in tumor cells producing 2HG: qHTS for the HT-1080-NT fibrosarcoma cell line; HT-1080-NT fibrosarcoma viability, CellTiter-Glo ATP luminescence, 48 h; Potency, µM (series often up to 46.1 µM), without a hit: top-dose activity, negative = less viability, usual class: cytotoxic; 360,000 compounds, 1.6% hits;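 also: NT is the 2HG producing partner of a matched IDH1 knockdown line; 0% = DMSO-treated cells and -100% = media-only wells without cells; nearly all actives have a fitted effect of over 55% in size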
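Viability by CellTiter-Glo luminescence after 48 h compound exposure at 37C of HT-1080-NT cells (750/well, RPMI, 5% FBS). % activity scaled between DMSO wells and medium-only wells, then curve-fitted and categorized by curve class.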
KB-V1 cytotox – qHTS assay for MDR1-selective chemotherapeutics: Primary screen using the drug-selected MDR subline cells KB-V1; KB-V1 MDR cells viability, CellTiter-Glo, 72 h; Potency, µM (top dose mostly 46.1 µM), hits mostly cytotoxic; 400,000 compounds, 3.4% hits; AID 1347076, 2019; also: nearly all actives have a fitted effect of over 60% in size
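Drug-selected KB-V1 cells, grown in DMEM lacking phenol red with 10% FBS, receive compound titrations; after three days at 37 degrees C, surviving cell ATP is quantified by CellTiter-Glo luminescence and responses normalized and curve-fitted.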
KB-3-1 tox – qHTS assay for MDR1-selective chemotherapeutics: Primary screen using the parental adenocarcinoma cell KB-3-1; KB-3-1 viability, CellTiter-Glo ATP luminescence, 72 h; 400,000 compounds, 1.4% hits; Potency, µM (top dose mostly 46.1 µM), actives largely listed as cytotoxic; AID 1347075, 2019; also: nearly all actives have a fitted effect of over 60% in size
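Cytotoxicity in the drug-sensitive parental line KB-3-1 was scored as loss of CellTiter-Glo luminescence following 72 h incubation with compound. Values come from curve fitting of normalized concentration-response data.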
* marks the source's active call; other numbers are inactive results; i = inactive; ? = inconclusive; . = not tested or not shown. Calls follow the shape of the dose curve; as a rule, active = well fitted curve in the direction sought with a large enough effect; inconclusive = small, poorly fitted or top-dose-only effect, or another doubt; inactive = no such curve, though single readings can be large; an effect the other way counts as inactive or inconclusive. Unless noted, % is scaled to controls: 0 for no effect and ±100 for the full control effect; potency is read from the fitted curve at half-maximal effect.

SMILES	HT1080 IDH1KD tx	HT1080-NT tox	KB-V1 cytotox	KB-3-1 tox
NC1=NC(c2cn(-c3ccccc3)nc2-c2cccs2)n2c(nc3ccccc32)N1 (stereo unspecified)	?	18.4µM*	i	i
CC(=O)NC1C(=O)N(Cc2ccccc2)c2ccc(Br)cc21 (stereo unspecified)	-0.2%	-3.5%	?	i
Cn1c(=O)c(=O)n(C)c2cc(N3CCCC3)c(NC(=O)c3ccccc3F)cc21	.	.	i	i
CC1=NN(c2ccc(Cl)cc2)C(=O)C1C(c1cccc(O)c1)c1c(C)[nH]n(-c2ccc(Cl)cc2)c1=O (stereo unspecified)	?	16.4µM*	i	i
CNCC(C)COc1ccccc1OCc1ccccc1 (stereo unspecified)	-19.6%	-11.6%	20.6µM*	i
COc1ccccc1NC(=O)CSC1=Nc2ccccc2C2=NC(Cc3ccccc3)C(=O)N12 (stereo unspecified)	.	.	i	i
COc1ccccc1OCCN1CSC(=S)N(C)C1	7.31µM*	9.2µM*	?	5.17µM*
COc1ccc(-n2nc(C#N)c(Cl)cc2=O)cc1	13µM*	7.31µM*	i	?
CCCCCn1c(CN2CCCCC2CC)nc2c1c(=O)n(C)c(=O)n2C (stereo unspecified)	8.0%	0.0%	i	i
CC(Oc1ccc(Br)cc1)C(=O)Nc1ccncc1 (stereo unspecified)	-15.2%	?	i	i
O=C(Cn1c(=O)c2cc(Cl)ccc2n2nncc12)Nc1ccccc1	.	.	i	i
CC1(C)Cc2cccc(OCC(=O)NCCc3ccc(S(N)(=O)=O)cc3)c2O1	-4.1%	1.2%	25.9µM*	i
NC(=O)c1nnn(Cc2cc(Cl)c(C(=O)c3ccc(Cl)cc3)c(Cl)c2)c1N	4.11µM*	9.2µM*	8.2µM*	?
CCOC(CNC(=O)c1ccc(N2CCc3ccccc32)c([N+](=O)[O-])c1)OCC	-0.5%	-1.1%	2.59µM*	?
COC(=O)C1Cc2c([nH]c3ccccc23)C2(CCN(Cc3ccccc3)CC2)N1 (stereo unspecified)	18.4µM*	18.4µM*	?	i
N#Cc1ccsc1NC(=O)COC(=O)c1ccc2ccccc2c1	-11.7%	-13.6%	i	i
Cc1ccc(S(=O)(=O)N2CCCc3cc(NC(=O)c4ccc(C(F)(F)F)cc4)ccc32)cc1	.	.	i	i
Cc1ccc(NC(=O)c2ccc(N3CCOCC3)c([N+](=O)[O-])c2)cc1S(=O)(=O)N1CCOCC1	-15.4%	-3.1%	?	20.6µM*
COc1ccc(S(=O)(=O)N2CCN(Cc3cc4c(cc3Br)OCCO4)CC2)cc1	-3.7%	-4.4%	14.6µM*	i
Cc1c(C(=O)Nc2ccccc2N2CCN(C)CC2)oc2ccc(F)cc12	-2.3%	-20.7%	?	16.4µM*
CCCCn1cnc2c(c(-c3ccccc3)c(-c3ccccc3)n2Cc2ccco2)c1=N	-15.8%	-20.0%	i	i
COC(=O)C[C@H]1C[C@@H]2c3cc(NS(=O)(=O)c4cccc(OC)c4)ccc3O[C@@H]2[C@@H](CO)O1	-4.2%	0.1%	i	i
O=C(Nc1ccc2nc(-c3cccs3)[nH]c2c1)c1cccs1	?	?	i	?
O=C(Nc1ccc(Cl)c([N+](=O)[O-])c1)c1ccc(NCCCN2CCOCC2)c([N+](=O)[O-])c1	0.5%	-1.1%	4.61µM*	i
CN1C2C=C(N(CCc3c[nH]c4ccccc34)C(=O)c3ccc(Cl)cc3)CC1CC2 (stereo unspecified)	?	?	23.1µM*	?
CCOc1ccccc1CNC(=O)C1CCCN(c2ncnc3onc(-c4ccc(F)cc4)c23)C1 (stereo unspecified)	.	.	i	i
CCN(C(=O)CSc1nc2ccccc2n1CC(=O)N1CCCC(C)C1)c1ccccc1 (stereo unspecified)	.	.	i	i
COC(=O)CSc1ncnc2scc(-c3ccccc3)c12	-6.9%	-22.6%	i	i
CC(Nc1nc(-c2cccnc2)nc2ccccc12)c1ccc(F)cc1 (stereo unspecified)	?	-26.9%	18.4µM*	?
Cc1cc(C)cc(NC(=O)CCc2c(C)nc3c(c2C)c(=O)n(C)c(=O)n3C)c1	.	.	i	i
